From PubChem BioAssay AID1159580 (chemical genetic matrix, 2015) come the findings set out here.

Among all 5,500 compounds or so, about 2,000 (36%) were called active. Not shown: some 18% with an inconclusive outcome. This is one part of the list. Unmarked numbers belong to inactive results. Rule as the data show it: active = normalized growth mostly below about 0.91 (no sharp cut-off); inconclusive = no clear call, values can overlap the other calls; inactive = mostly above about 0.92.

The test can be described thus: chemical genetic growth profiling, strain panel (AID 1159580).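 Also: tested at 20 µM; growth read once vehicle control cultures reached saturation at 30 °C; 1 = growth at the plate median or of vehicle wells; lower values mean less growth of the strain.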 The settings on record: growth OD.
The mark [1] stands for this setting: S. cerevisiae deletion strains, locus YAL013W, strain DEP1, stronger effect = lower value.
Setting [2] is: S. cerevisiae deletion strains, locus YBR229C, strain ROT2, stronger effect = lower value.
[3] abbreviates: S. cerevisiae deletion strains, locus YDL101C, strain DUN1, stronger effect = lower value.
Setting [4] is: S. cerevisiae deletion strains, locus YDL134C, strain PPH21, stronger effect = lower value.
Where [5] appears, read: S. cerevisiae deletion strains, locus YDR150W, strain NUM1, stronger effect = lower value.
Where [6] appears, read: S. cerevisiae deletion strains, locus YEL061C, strain CIN8, stronger effect = lower value.
Setting [7] is: S. cerevisiae deletion strains, locus YGR078C, strain PAC10, stronger effect = lower value.
The mark [8] stands for this setting: S. cerevisiae deletion strains, locus YGR229C, strain SMI1, stronger effect = lower value.
[9] abbreviates: S. cerevisiae deletion strains, locus YHR030C, strain SLT2, stronger effect = lower value.
Where [10] appears, read: S. cerevisiae deletion strains, locus YHR087W, strain rtc3, stronger effect = lower value.
Setting [11] is: S. cerevisiae deletion strains, locus YJR043C, strain POL32, stronger effect = lower value.
Where [12] appears, read: S. cerevisiae deletion strains, locus YJR075W, strain HOC1, stronger effect = lower value.
Where [13] appears, read: S. cerevisiae deletion strains, locus YLR039C, strain RIC1, stronger effect = lower value.
Setting [14] is: S. cerevisiae deletion strains, locus YLR058C, strain SHM2 (second series), stronger effect = lower value.
Where [15] appears, read: S. cerevisiae deletion strains, locus YLR085C, strain ARP6, stronger effect = lower value.
The mark [16] stands for this setting: S. cerevisiae deletion strains, locus YLR262C, strain YPT6, stronger effect = lower value.
The mark [17] stands for this setting: S. cerevisiae deletion strains, locus YML094W, strain GIM5, stronger effect = lower value.
Setting [18] is: S. cerevisiae deletion strains, locus YMR219W, strain ESC1, stronger effect = lower value.
The mark [19] stands for this setting: S. cerevisiae deletion strains, locus YMR263W, strain SAP30, stronger effect = lower value.
[20] abbreviates: S. cerevisiae deletion strains, locus YNL153C, strain GIM3, stronger effect = lower value.
Where [21] appears, read: S. cerevisiae deletion strains, locus YNL298W, strain CLA4 (second series), stronger effect = lower value.
Where [22] appears, read: S. cerevisiae deletion strains, locus YNL322C, strain KRE1, stronger effect = lower value.
Where [23] appears, read: S. cerevisiae deletion strains, locus YNR030W, strain Alg12, stronger effect = lower value.
Setting [24] is: S. cerevisiae deletion strains, locus YOL006C, strain TOP1, stronger effect = lower value.
[25] abbreviates: S. cerevisiae deletion strains, locus YPL055C, strain LGE1, stronger effect = lower value.
[26] abbreviates: S. cerevisiae deletion strains, locus YPL241C, strain CIN2, stronger effect = lower value.
Where [27] appears, read: S. cerevisiae deletion strains, locus YPR135W, strain CTF4, stronger effect = lower value.

With `CC(=O)c1ccc(-c2ccc(C(C)=O)cc2)cc1`, the normalized growth by setting is: under setting [1], 1; under setting [2], 0.999; under setting [3], 1.03; under setting [4], 1.01; under setting [5], 1; under setting [6], 1.01. In addition, the normalized growth by setting is: under setting [7], 1.02; under setting [8], 1; under setting [9], 0.999; under setting [10], 0.987; under setting [11], 0.974; under setting [12], 1.02. Besides, the normalized growth is 1 (S. cerevisiae deletion strains, locus YKL190W, strain CNB1, stronger effect = lower value); 1.06 under setting [13]; 0.987 under setting [14]; 0.95 under setting [15]; 1.03 under setting [16]; 0.955 under setting [17]. In addition, the normalized growth reads like this: under setting [18], 1.02; under setting [19], 1; (S. cerevisiae deletion strains, locus YMR307W, strain GAS1, stronger effect = lower value) 0.977; under setting [20], 1.01; under setting [21], 1.01; under setting [22], 1.01. In addition, the normalized growth was 1.01 under setting [23]; 0.956 under setting [24]; 0.941 under setting [25]; 0.991 under setting [26]; 1.01 under setting [27]; 1.03 (S. cerevisiae strains, strain wild type, stronger effect = lower value).
Consider `CCC(=O)c1ccc(-c2ccccc2)cc1`, for which the normalized growth reads like this: under setting [1], 0.948; under setting [2], 0.93; (S. cerevisiae deletion strains, locus YCL061C, strain MRC1, stronger effect = lower value) 0.904 (active); under setting [3], 0.918; under setting [4], 0.963; under setting [5], 0.899. The normalized growth runs as follows: under setting [6], 0.895 (active); under setting [7], 0.935; under setting [8], 0.978; under setting [9], 0.502 (active); under setting [10], 0.939; under setting [11], 0.912 (active). Also, the normalized growth is 0.912 under setting [12]; 0.765 (active) under setting [13]; 0.953 under setting [14]; 0.631 (active) under setting [15]; 0.727 (active) under setting [16]; 0.934 under setting [17]. Besides, the normalized growth runs as follows: under setting [18], 0.957; under setting [19], 0.905; under setting [20], 0.924 (active); under setting [21], 0.821 (active); under setting [22], 0.968; under setting [23], 0.936. Further, the normalized growth is 0.568 (active) under setting [24], 0.831 under setting [25], 0.863 under setting [26] and 0.58 (active) under setting [27].
With `CCC(=O)N1CCN(C(=O)c2ccccc2)CC1`, the normalized growth was 1.04 (S. cerevisiae deletion strains, locus YAL040C, strain CLN3, stronger effect = lower value); 0.992 (S. cerevisiae deletion strains, locus YCL061C, strain MRC1 (second series), stronger effect = lower value); 1.01 under setting [5]; 0.993 (S. cerevisiae deletion strains, locus YDR363W, strain ESC2, stronger effect = lower value); 1 (S. cerevisiae deletion strains, locus YER002W, strain NOP16, stronger effect = lower value); 0.989 under setting [7]. In addition, the normalized growth runs as follows: under setting [12], 1.02; under setting [19], 0.994; under setting [20], 1.05; (S. cerevisiae deletion strains, locus YNL175C, strain NOP13, stronger effect = lower value) 1.02; (S. cerevisiae deletion strains, locus YNL197C, strain WHI3, stronger effect = lower value) 0.983; (S. cerevisiae deletion strains, locus YNL224C, strain SQS1, stronger effect = lower value) 0.994. Moreover, the normalized growth (S. cerevisiae deletion strains, locus YOR083W, strain WHI5 (second series), stronger effect = lower value) was 1.03 and the normalized growth under setting [25] was 1.
